The text below walks through data of PubChem BioAssay AID1789 (The Scripps Research Institute Molecular Screening Center, 2009).

The whole screen tested about 290,000 compounds, of which about 2,700 (0.93%) were called active. Only a selection was taken, and actives are over-represented in it overall. A number with no mark means an inactive call.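 Rule for the calls: active = inhibition above the screen-wide mean plus 3 SD, computed separately per campaign (cut at about 16% in these data); inactive = the rest.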

The inhibition is the relative decrease from the control value, in per cent.

This experiment relates to Heat shock protein HSP 90 (rabbit reticulocyte lysate; luciferase refolding). Put plainly: HSP90 inhibitors, primary screen, cell lysate, luminescence (AID 1789).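 Note: 0% = DMSO wells and 100% = 60 µM geldanamycin wells; inhibitors lower the luminescence because luciferase stays unfolded.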 As to conditions: 3 h, at 5.6 µM, active compounds read high.
On to `O=C(CCCC(=O)N1CCN(c2cccc(Cl)c2)CC1)c1ccccc1`, for which the inhibition is -3.4%. Take `CCn1c(CC(=O)Nc2ccccc2C)nnc1SCC(=O)NC1=NCCS1`: the inhibition is 3.37%. With `Cc1c(C(=O)N(C)CCc2cnn(C)c2)oc2c(F)cccc12`, the inhibition was -3.1%. `CN(Cc1ccccc1)C(=O)C1CCCN(c2ncnc3c2nc2n3CCCCC2)C1` (configuration not stated): the inhibition is -4.53%. In the case of `COc1ccc(N(CC(=O)Nc2cc(OC)cc(OC)c2)S(=O)(=O)c2c(C)n[nH]c2C)cc1`, the inhibition was -1.64%. Turning to `COc1ccc(-n2nnnc2-c2nc3ccccc3s2)cc1`, the inhibition is 19.1% (active). For the compound `O=c1c2ccccc2nc2n1C1(CCCCC1)Cc1ccccc1-2`, the inhibition was 4.03%.

For the compound `CCCCCc1ccc(-c2cn(Cc3ccc4ccccc4c3)nn2)cc1`, the inhibition was -4.93%.

As for `COc1ccc(NC(=O)c2ccco2)cc1NC(=O)c1ccc(C#N)cc1F`, the inhibition was -0.59%. Take `CCOc1ccccc1C(=O)NCCCn1ccnc1`: the inhibition was 2.74%. For the compound `CCCCNC(=O)C(=O)c1ccccc1NC(C)=O`, the inhibition was 4.09%.

`COc1ccc2cc(S(=O)(=O)Nc3ccccn3)ccc2c1`: the inhibition is -2.45%. As to `O=C(/C=C/c1ccc2c(c1)OCO2)NCc1cn2cc(Cl)ccc2n1`, the inhibition is -0.84%. On to `COc1ccc(-c2cn3ccc(C)cc3n2)cc1`, for which the inhibition is 61.9% (active).

Turning to `CC(C)(C)c1ccc(C(=O)NCCn2c(N)c(C#N)c3nc4ccccc4nc32)cc1`, the inhibition is 2.15%. The same measure for `COC(=O)C1(C)CC1(c1ccccc1)c1ccccc1` (configuration not stated): 1.72%; for `Cc1cccc(NC(=O)c2ccc(COc3ccccc3[N+](=O)[O-])o2)n1`: -1.06%; for `CCCCNC(=S)NNC(=O)c1cc(C)on1`: -1.37%. As to `O=C(CN1C(=O)c2ccccc2S1(=O)=O)N1CCc2ccccc21`, the inhibition was 56.6% (active). `Cc1ccc(Nc2nc(-c3ccc(O)cc3O)cs2)nc1`: the inhibition is 28.1% (active). To `COc1ccc(/C=N/OCC(=O)N(Cc2ccccc2)c2ccccc2C(=O)O)cc1` belongs -2.76%; to `CCN(CCCNC(=O)CCn1c(=O)[nH]c2ccsc2c1=O)c1ccccc1`, 0.39%. The same measure for `Cc1nc2ccccc2nc(C)c1=NOCc1ccc(Cl)cc1Cl`: -1.08%; for `CCc1nc(N2CCN(C(C)=O)CC2)c2c3c(sc2n1)CCCC3`: 0.58%.

Consider `O=C(NC1CCCCCCC1)c1cccs1`, for which the inhibition was -3.45%.

For `Cc1cc(C)nc(/N=C2\NC(=O)CC(C(=O)O)N2c2ccc(Cl)cc2Cl)n1` (configuration not stated), the inhibition is 3.62%. As for `COc1ccc2[nH]c(=O)c(CN(Cc3cccnc3)S(=O)(=O)c3ccccc3F)cc2c1`, the inhibition is 1.17%. The same measure for `COc1ccc(C(=O)n2nc(C)c(Br)c2C)cc1OC`: 4.92%; for `O=S(=O)(Cc1cc(Cl)nc(-c2cccnc2)n1)c1ccccc1`: -1.01%; for `CCOC(=O)c1cnc(SC)nc1Sc1ccc(Cl)cc1Cl`: -1.52%. As to `COc1ccc(CNC(=O)/C(C#N)=C/c2cccc(OC)c2OC)cc1`, the inhibition was 31.1% (active). On to `Oc1ccc2ccccc2c1N=Nc1nccs1`, for which the inhibition is 16.9% (active). Take `COc1ccc(C(C(=O)NC2CCCC2)N(CCCO)C(=O)Cn2nnc(-c3ccc(C)o3)n2)cc1` (configuration not stated): the inhibition is -2.61%.

With `Cc1ccc(NC(=O)C2CCCN2C(=O)OCc2ccccc2)cc1C` (configuration not stated), the inhibition is -2.49%.

As for `CCN(CC)CCN1C(=O)C(=O)/C(=C(/O)c2cnn(-c3ccccc3)c2C)C1c1cccs1` (configuration not stated), the inhibition was 33.3% (active). For `O=C(Nc1ccc2c(c1)OCCO2)C1CCCN(c2ncccn2)C1` (configuration not stated), the inhibition was 16.9% (active). With `C=CCNc1ncnc2ccc(Br)cc12`, the inhibition is -3.86%.

Turning to `O=C(NCCc1ccc(Cl)cc1Cl)c1cc([N+](=O)[O-])c[nH]c1=O`, the inhibition is -4.08%. Turning to `CCc1ccc(NC(=O)CN2CCC(C(=O)c3ccc(OC)cc3)CC2)cc1`, the inhibition is 0.9%. To `Cc1cccc(NC(=O)Nc2ccc3c(c2)OCO3)n1` belongs -5.1%. On to `CC(=O)c1ccc(NC(=O)c2cc(-c3cccs3)on2)cc1`, for which the inhibition is -4.55%. The same measure for `Cc1nnc(SCC(=O)N2c3ccccc3C(C)(c3ccc(Cl)cc3)CC2(C)C)s1` (configuration not stated): 58.2% (active); for `CCn1ccnc1CN(C)C(=O)c1ccc2nc(Cc3ccc(OC)cc3)oc2c1`: -0.73%; for `N#Cc1ccccc1S(=O)(=O)N1CCN(C(=O)c2cc(-c3ccccc3)nn2-c2ccccc2)CC1`: 4.37%. As for `NNC(=O)c1nnn(-c2nonc2N)c1CN1CCCC1`, the inhibition was 2.68%. To `CC(C)c1cc(C(N)=O)c(NC(=O)c2cccc(COc3ccc(Br)cc3)c2)s1` belongs 6%. For `O=C(Cc1ccccc1)NNS(=O)(=O)c1ccc([N+](=O)[O-])cc1`, the inhibition was -2.29%.

As for `c1ccc(NCc2cccc3ccccc23)nc1`, the inhibition is -0.19%. In the case of `O=c1oc(/C=C/c2ccccc2)nc2ccccc12`, the inhibition was 21% (active). To `Cc1c(NC(=O)c2c([N+](=O)[O-])cnn2C)c(=O)n(-c2ccccc2)n1C` belongs 0.17%.

As to `COc1ccc(NC(=O)N2CCCC2C(=O)NCc2ccccc2Cl)cc1` (configuration not stated), the inhibition was -3.61%. To `COc1ccc(C(=S)Nc2ccccc2)cc1` belongs -0.81%; to `CC(C)(C)NCc1cc(Br)ccc1OC1CCCC1`, -2.93%. The same measure for `COc1ccc(-n2ncc3c2CC(C)(C)CC3NC(=O)CCc2c(C)nn(C)c2C)cc1` (configuration not stated): -4.92%; for `COc1ccc(CNC(=O)c2ccc3oc(C(C)C)nc3c2)cc1`: -4.27%. To `COc1cccc(C(=O)NNC(=O)/C=C/c2ccccc2)c1` belongs -8.89%. With `Cc1ccc2c(cnn2C(=O)CCC(=O)NC2CCCC2)c1`, the inhibition is -3.9%. The same measure for `Cc1cccc(-c2c(NC(=O)c3ccco3)oc3ccc(Cl)cc3c2=O)c1`: 3.25%. To `O=C(CSC(=S)N1CCOCC1)c1cc(Br)cc(Br)c1O` belongs -0.31%.

Consider `c1ccc(-c2noc(-c3cccs3)n2)nc1`, for which the inhibition was 21.2% (active). The same measure for `COc1ccc(Sc2nc(-c3ccccc3)ncc2OC)cc1`: -2.08%; for `COc1ccc(-c2cc(=O)oc3cc(OC(C)C(=O)Nc4ccc(CN5CCOCC5)cc4)ccc23)cc1` (configuration not stated): -1.3%.
